Results reported in PubChem BioAssay (NCATS).
Inconclusive results are not listed. The source made the active and inactive calls. Unless noted, calls come from the whole dose curve; as a rule, active = well fitted inhibition curve with a large enough effect; inconclusive = small, poorly fitted or top-dose-only effect; inactive = flat fitted curve, though single readings scatter.

Tests used:
[1] = qHTS assay for small molecule agonists of retinoid X receptor alpha signaling (AID 588544); settings: HEK293T RXRa-UAS-bla, beta-lactamase reporter, 18 h; 530 nm emission
[2] = biological target: Thyroid hormone receptor beta (Homo sapiens) (UniProt P10828); assay: qHTS assay for small molecule agonists of thyroid hormone receptor beta signaling (AID 588545; calls by dose curve); settings: TR-UAS-bla GripTite HEK 293, beta-lactamase ratio, agonist mode, 18 h, percent of T3 response, DMSO as zero; series mostly up to 76.7 µM
Outline: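 In this cell-based screen, titrated compounds act on HEK 293 cells held in medium with 2% charcoal/dextran FBS, NEAA and pyruvate for 18 hrs at 37 C. Responses are expressed relative to T3 (10 nM) as 100% and basal DMSO as 0%.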

[3] = qHTS assay for small molecule antagonists of retinoid X receptor alpha signaling (AID 588546; active = well fitted inhibition curve with a large enough effect in the signal ratio, with a control signal flat, not every such curve was filed as active; the % refers to the signal ratio;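 note: cells stimulated with 9-cis-retinoic acid as agonist; % is set by controls: 0 for no effect and ±100 for the full control effect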); settings: HEK293T RXRa-UAS-bla, beta-lactamase ratio, antagonist mode; measured here: W530 green channel, cytotoxicity proxy
Outline: (§1)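 Beta-lactamase reporter inhibition, read as CCF4 fluorescence ratio (ex 405, em 460/530 nm) after 2 h at RT. HEK293T UAS-bla cells, 2500/well, were stimulated with 9-cis-RA at 500 or 100 nM final alongside test compound for 18 h at 37 C.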

[4] = biological target: Retinoic acid receptor RXR-alpha (Homo sapiens) (UniProt P19793); assay: as above; settings: HEK293T RXRa-UAS-bla, beta-lactamase ratio, antagonist mode
Outline: as §1

[5] = biological target: Thyroid hormone receptor beta (Homo sapiens) (UniProt P10828); assay: qHTS assay for small molecule antagonists of thyroid hormone receptor beta signaling (AID 588547; active = well fitted inhibition curve with a large enough effect in the signal ratio, with a control signal flat, not every such curve was filed as active; the % refers to the signal ratio;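 note: cells stimulated with 0.4 nM T3 agonist during compound exposure; % is set by controls: 0 for no effect and ±100 for the full control effect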); settings: TR-UAS-bla HEK293, beta-lactamase ratio, antagonist mode, 18 h
Outline: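 TR-UAS-bla GripTite HEK293 cells in 2% charcoal/dextran FBS medium were preincubated 4 h at 37 C, given compound (0.59 nM to 92 uM) plus 0.4 nM T3 (final) for 18 h, then CCF4 for 2 h at RT; Hill fit gave IC50.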

[6] = biological target: Voltage-gated inwardly rectifying potassium channel KCNH2 (Homo sapiens) (UniProt Q12809); assay: qHTS Assay for Small Molecule Inhibitors of the Human hERG Channel Activity (AID 588834); settings: U2OS BacMam hERG, FluxOR thallium flux fluorescence; series mostly up to 92.2 µM;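 note: top concentration of the series differs between compounds; % is set by controls: 0 for no effect and ±100 for the full control effect; lower thallium flux fluorescence means stronger hERG block; nearly all actives have a fitted effect of over 50% in size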
Outline: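 U2OS cells BacMam-transduced with hERG, 2000 cells/well, compound ~10 min at 37 °C before stimulation buffer. FluxOR thallium flux fluorescence read kinetically on FDSS; decrease indicates block; AC50 from Hill fits.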

[7] = qHTS assay for small molecule activators of the p53 signaling pathway (AID 651743; active = well fitted activation curve with a large enough effect in the signal ratio, not every such curve was filed as active; the % refers to the signal ratio; note: % of control where 0% means no effect); settings: HCT-116 p53RE-bla, beta-lactamase FRET ratio, 16 h; stronger effect = higher value
Outline: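 Cell-based beta-lactamase reporter (p53 response elements, HCT-116 background). After a 5-hour preincubation, cells received compound for 16 hours at 37 C; substrate development ran 2 hours at room temperature.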

[8] = qHTS assay for small molecule activators of the nuclear factor-kappa B (NF-kB) signaling pathway (AID 651749; active = well fitted activation curve with a large enough effect in the signal ratio; the % refers to the signal ratio; note: % of control where 0% means no effect); settings: NF-kB-bla ME-180 cells, beta-lactamase FRET ratio, 16 h; stronger effect = higher value
Outline: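 Screening used 2,000 ME-180 reporter cells per well exposed to pinned compound (23 nL) or DMSO; after 16 hr at 37C, beta-lactamase expression under NF-kB control was assessed through FRET.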

[9] = qHTS assay for small molecule agonists of the antioxidant response element (ARE) signaling pathway (AID 651741; active = well fitted activation curve with a large enough effect in the signal ratio; the % refers to the signal ratio; note: potency is the fitted concentration of half-maximal effect; for activation: % of control where 0% means no effect); settings: HepG2 ARE-bla reporter, beta-lactamase FRET ratio, 16 h; series mostly up to 96 µM
Outline: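 Compounds in DMSO are pinned onto HepG2 ARE-bla cells (2,000/well) that were preincubated 5 h; plates stay 16 h at 37 C, then beta-lactamase activity is detected with LiveBLAzer B/G substrate by fluorescence.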

Retinoic acid receptor RXR-alpha (Homo sapiens), sequence (P19793 whole entry, looked up): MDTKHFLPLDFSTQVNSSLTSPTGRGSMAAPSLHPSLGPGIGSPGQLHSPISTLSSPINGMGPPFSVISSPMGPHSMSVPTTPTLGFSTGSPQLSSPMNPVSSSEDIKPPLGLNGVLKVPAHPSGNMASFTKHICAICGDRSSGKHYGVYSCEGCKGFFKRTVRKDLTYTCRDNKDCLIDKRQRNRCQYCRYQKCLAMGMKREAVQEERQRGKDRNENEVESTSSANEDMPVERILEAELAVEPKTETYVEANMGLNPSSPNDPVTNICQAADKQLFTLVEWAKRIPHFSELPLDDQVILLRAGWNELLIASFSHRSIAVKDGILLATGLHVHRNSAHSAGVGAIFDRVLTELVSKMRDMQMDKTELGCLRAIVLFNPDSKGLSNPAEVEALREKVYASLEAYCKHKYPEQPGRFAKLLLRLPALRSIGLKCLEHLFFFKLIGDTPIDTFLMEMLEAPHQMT
Thyroid hormone receptor beta (Homo sapiens), sequence (P10828 whole entry, looked up): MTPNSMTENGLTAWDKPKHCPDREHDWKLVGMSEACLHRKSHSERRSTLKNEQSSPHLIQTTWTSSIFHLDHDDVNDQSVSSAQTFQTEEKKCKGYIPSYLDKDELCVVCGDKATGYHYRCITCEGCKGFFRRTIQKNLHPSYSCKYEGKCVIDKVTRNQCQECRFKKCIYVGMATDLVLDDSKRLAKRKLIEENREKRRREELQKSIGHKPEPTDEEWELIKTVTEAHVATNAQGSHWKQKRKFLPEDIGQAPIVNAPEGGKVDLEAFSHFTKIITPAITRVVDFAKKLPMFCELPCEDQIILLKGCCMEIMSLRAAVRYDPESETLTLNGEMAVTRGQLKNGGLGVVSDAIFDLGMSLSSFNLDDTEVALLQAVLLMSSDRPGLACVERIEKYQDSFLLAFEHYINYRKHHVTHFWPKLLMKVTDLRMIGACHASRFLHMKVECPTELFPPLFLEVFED
Voltage-gated inwardly rectifying potassium channel KCNH2 (Homo sapiens), sequence (Q12809 whole entry, looked up): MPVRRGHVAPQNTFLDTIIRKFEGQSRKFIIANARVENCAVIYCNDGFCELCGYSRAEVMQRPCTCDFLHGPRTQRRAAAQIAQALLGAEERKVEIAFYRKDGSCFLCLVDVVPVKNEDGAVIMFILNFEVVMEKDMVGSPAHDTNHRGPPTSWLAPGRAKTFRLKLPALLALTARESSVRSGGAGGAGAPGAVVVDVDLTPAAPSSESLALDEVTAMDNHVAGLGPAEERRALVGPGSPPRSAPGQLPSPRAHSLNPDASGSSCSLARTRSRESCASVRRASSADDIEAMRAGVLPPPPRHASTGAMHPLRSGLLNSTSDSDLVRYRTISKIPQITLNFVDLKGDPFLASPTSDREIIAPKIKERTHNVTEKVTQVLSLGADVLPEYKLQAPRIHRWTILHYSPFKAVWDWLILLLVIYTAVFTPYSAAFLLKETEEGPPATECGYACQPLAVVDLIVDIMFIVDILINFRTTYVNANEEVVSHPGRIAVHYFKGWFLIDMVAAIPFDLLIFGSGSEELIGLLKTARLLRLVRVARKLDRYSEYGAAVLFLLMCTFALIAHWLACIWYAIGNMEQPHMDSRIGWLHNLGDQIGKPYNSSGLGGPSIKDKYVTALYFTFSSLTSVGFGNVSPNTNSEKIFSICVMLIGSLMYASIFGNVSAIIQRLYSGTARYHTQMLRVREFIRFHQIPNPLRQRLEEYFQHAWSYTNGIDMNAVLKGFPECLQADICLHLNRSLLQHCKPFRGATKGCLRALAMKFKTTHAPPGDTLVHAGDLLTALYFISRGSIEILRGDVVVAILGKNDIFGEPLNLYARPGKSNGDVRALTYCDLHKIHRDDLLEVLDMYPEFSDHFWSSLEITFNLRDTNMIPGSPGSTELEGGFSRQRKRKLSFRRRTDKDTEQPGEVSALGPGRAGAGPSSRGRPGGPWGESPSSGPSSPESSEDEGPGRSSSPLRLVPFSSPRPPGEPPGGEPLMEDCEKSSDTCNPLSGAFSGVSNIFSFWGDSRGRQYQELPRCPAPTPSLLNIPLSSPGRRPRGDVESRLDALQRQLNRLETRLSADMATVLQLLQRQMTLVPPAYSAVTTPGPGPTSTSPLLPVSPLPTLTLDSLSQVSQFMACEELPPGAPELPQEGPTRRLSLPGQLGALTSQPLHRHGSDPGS

Row | Structure (SMILES) | max response [1] | outcome [2] | max response [3] | max response [4] | activity change % (negative = inhibition) [5] | Potency [6] | activation [7] | activation [8] | Potency [9]
1 | C=CCCCCCC | -14% | inactive | 0.804% | -6.3% (inactive) | -3.79% (inactive) | inactive | -2.89% (inactive) | – | –
2 | O=C(O)c1ccccc1C(=O)O | 13.6% | inactive | 4.98% | -5% (inactive) | 0.364% (inactive) | inactive | -2.08% (inactive) | -0.93% (inactive) | –
3 | C[C@@H]1CC2(OC3C[C@@]4(C)C5=CC[C@H]6C(C)(C)C(O[C@@H]7OC[C@@H](O)[C@H](O)[C@H]7O)CC[C@@]67C[C@@]57CC[C@]4(C)C31)OC(O)C1(C)OC21 (stereo partly specified) | – | inactive | – | – | – | inactive | -4.93% (inactive) | -1.92% (inactive) | 75 µM (active)
4 | [O-]/[N+](=N\O)c1ccccc1 | – | inactive | – | – | – | inactive | -2.28% (inactive) | – | –
5 | CC(=O)OCCC(C)C | -5.59% | – | -8.93% | 2.22% (inactive) | 8.77% (inactive) | inactive | -1.24% (inactive) | – | inactive
6 | Fc1ccccc1 | -11.1% | – | -11.6% | -5.23% (inactive) | -5.64% (inactive) | inactive | – | 0.343% (inactive) | inactive
7 | C=CCOC(=O)CCCCCCCC | – | inactive | -1.68% | -5.32% (inactive) | -0.411% (inactive) | – | -2.19% (inactive) | – | inactive
8 | Cc1ccc2nc(-c3ccc(N)cc3)sc2c1S(=O)(=O)O | – | – | -1.52% | 30.6% (inactive) | – | inactive | 18.6% (inactive) | – | 42.2 µM (active)
9 | CC/C(C)=N/O | -14.2% | inactive | – | – | 13.4% (inactive) | inactive | -0.712% (inactive) | – | –
10 | CSc1ccc(C=O)cc1 | -15.5% | inactive | -1.24% | 1.67% (inactive) | 3.08% (inactive) | inactive | – | 0.0922% (inactive) | –
11 | O=Cc1ccccc1Cl | -11.2% | inactive | 3.56% | 26.5% (inactive) | 5% (inactive) | inactive | – | -1.13% (inactive) | inactive
12 | CCOCCO | 9.04% | – | 1.51% | 7.78% (inactive) | -11.8% (inactive) | inactive | -2.61% (inactive) | -1.02% (inactive) | inactive
13 | COC(=O)CS | -8.12% | – | -3.61% | 1.63% (inactive) | – | inactive | -2.8% (inactive) | -0.561% (inactive) | inactive
14 | COc1cccc2sc(N)nc12 | 2.8% | inactive | -11.1% | -10.9% (inactive) | -20.5% (inactive) | inactive | – | 0.198% (inactive) | inactive
15 | CC1=C(/C=C/C(C)=C/C=C/C(C)=C\C=O)C(C)(C)CCC1 | – | inactive | – | – | -14.6% (inactive) | – | 8.65% (inactive) | -1.57% (inactive) | 37.6 µM (active)
16 | COc1ccc(N=[N+]([O-])c2ccc(OC)cc2)cc1 | – | inactive | -4.97% | -10.1% (inactive) | 11.6% (inactive) | inactive | -0.811% (inactive) | – | 37.6 µM (active)
17 | CCCCCO | -7.88% | – | -5.62% | 1.09% (inactive) | 2.41% (inactive) | inactive | 0.0408% (inactive) | -0.261% (inactive) | inactive
